Pyk2 oligo antag – antagonists of human Pyk2 oligomerization. Q14289. Q293 cells, Pyk2 FERM NanoBiT luminescence; stronger effect = lower value. z-score (the deposit names both 25 µM and 10 µM). 99,000 tested, 0.83% active. AID 1347419;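 active means Z-score of -3 or lower, scaled per plate to the spread of control and sample wells; inactive means z-score above -3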;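 further: negative z-score means lost luminescence so less FERM oligomerization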
CYP2C19 activ – increases human CYP2C19 enzyme activity; P33261; recombinant CYP2C19, luciferin-H EGE luminescence; stronger effect = higher value; 0 = fully inhibited enzyme, 1 = untreated enzyme; activation factor at 5 µM; 96,000 tested, under 10 active;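 active means activation factor of at least 2 at 5 µM in the primary screen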;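 further: 0 = wells with 2.5 mM tranylcypromine and 1 = vehicle-only wells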
CYP2C9 inhib – inhibitors of human CYP2C9 | P11712 | CYP2C9 Supersomes, luciferin-H conversion, luminescence | inhibition, % at 5 µM | 96,000 tested, 20% active;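 active means blocking of liver enzyme CYP2C9 beyond about 50% at 5 µM, limit read from the data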
Target sequence (P11712 whole entry, looked up): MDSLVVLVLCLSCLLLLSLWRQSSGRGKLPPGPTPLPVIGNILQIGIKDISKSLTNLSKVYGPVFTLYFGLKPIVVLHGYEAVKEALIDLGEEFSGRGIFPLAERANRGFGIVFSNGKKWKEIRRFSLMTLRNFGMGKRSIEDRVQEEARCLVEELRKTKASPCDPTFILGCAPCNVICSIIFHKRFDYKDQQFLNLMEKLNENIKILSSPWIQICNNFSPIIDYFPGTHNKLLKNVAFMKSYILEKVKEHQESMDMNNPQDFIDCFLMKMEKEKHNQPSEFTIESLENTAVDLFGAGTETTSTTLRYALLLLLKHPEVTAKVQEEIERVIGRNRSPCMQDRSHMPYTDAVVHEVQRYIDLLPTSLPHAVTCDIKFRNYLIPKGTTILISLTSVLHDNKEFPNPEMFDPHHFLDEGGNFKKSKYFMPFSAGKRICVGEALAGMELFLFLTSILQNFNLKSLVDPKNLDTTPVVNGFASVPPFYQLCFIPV
CYP2C19 inh – inhibitors of human CYP2C19. 96,000 tested, 21% active. AID 778. CYP2C19 Supersomes, luciferin-H EGE luminescence, 30 min. P33261. inhibition, % at 5 µM;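 active means CYP2C19 inhibition above a set limit at 5 µM in the primary screen, cut at about 50% in these data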;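 further: plate controls were negative control wells for no effect and 2.5 mM tranylcypromine positive control for full effect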
CYP2C9 act – increases human cytochrome P450 2C9 activity | P11712 | recombinant CYP2C9, luciferin-H conversion, luminescence; stronger effect = higher value; factor 1 = untreated enzyme, 0 = blocked | activation factor at 5 µM | 96,000 tested, 1.4% active | AID 1024;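 active means activation factor of 2 or more for CYP2C9 at a 5 µM dose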;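 further: 0 = sulfaphenazole-blocked wells and 1 = vehicle-only wells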
* = called active by the depositor; nt = no result given. This is a sample that favours compounds with a hit; in the whole collection about 28% have one here.

SMILES | Pyk2 oligo antag | CYP2C19 activ | CYP2C9 inhib | CYP2C19 inh | CYP2C9 act
Cc1cc(=O)c(C(=O)O)cn1Nc1ccc(Cl)cc1 | 0.33 | 0.9 | -5 | 12 | 1.1
COc1ccc(-c2noc(-c3ccccc3Cl)n2)cc1OC | -1.3 | 0.9 | -3 | 15 | 1
C=CCn1c(CCNC(=O)c2ccccc2F)nnc1SCC(=O)Nc1nc2ccccc2s1 | -0.04 | 0.7 | 59* | 29 | 0.4
CC(C)N(Cc1nc(-c2ccc(Cl)cc2)no1)C(=O)CCCN1C(=O)c2ccccc2C1=O | nt | 0.1 | 86* | 88* | 0.1
Cc1ccc(C(=O)Oc2ccccc2N2C(=O)C3CCCCC3C2=O)cc1 (stereo not drawn) | 0.56 | 0.9 | 34 | 8 | 0.7
CCCCOc1cccc(C(=O)NNC(=S)NC2CCCCC2)c1 | 0.19 | nt | nt | nt | nt
O=C(Cc1ccccc1)N1CCN(C(=O)c2cccs2)CC1 | -0.36 | 0.2 | 23 | 81* | 0.8
CC(C)OP(=O)(OC(C)C)C1(O)C(=O)Nc2ccccc21 (stereo not drawn) | 0.75 | 1 | -13 | -4 | 1.1
CN(C)C(CNS(=O)(=O)c1ccc(Br)cc1)c1cccnc1 (stereo not drawn) | 0.36 | nt | nt | nt | nt
CCCCN(CC)C(=O)c1ccc(Cl)c(Cl)c1 | 0.79 | 0.2 | 1 | 84* | 1
Cc1ccccc1-c1noc(-c2ccccc2C(=O)N2CCCC2)n1 | -0.75 | 0.4 | 84* | 63* | 0.2
CCN(CC)S(=O)(=O)c1ccc(N2CCN(S(=O)(=O)c3ccc4c(c3)OCCO4)CC2)nc1 | -0.89 | 0.7 | 44 | 29 | 0.6
COc1ccccc1CNC(=O)c1ccccc1NS(C)(=O)=O | 0.24 | 0.7 | 75* | 33 | 0.3
CC1(C)CC(=O)C2=C(C1)N(Cc1ccco1)C(=O)C2(NC(=O)C1CCCCC1)C(F)(F)F (stereo not drawn) | 0.43 | 0.6 | 51* | 38 | 0.5
O=C(c1ccc(CNc2c(NC3CCCCC3)c(=O)c2=O)cc1)N1CCc2ccccc21 | nt | 0.9 | 19 | 5 | 0.8
c1ccc(OCc2nn3c(-c4cccnc4)nnc3s2)cc1 | 0.41 | 0.7 | 16 | 32 | 0.8
CN(CC(=O)NC1CCCCC1)S(=O)(=O)c1ccc(Cl)cc1 | 0.29 | 0.9 | 4 | 6 | 1
Cc1cc(N2CCCCCC2)nc2ccc(F)cc12 | 0.99 | nt | nt | nt | nt
O=C(N/N=C/c1ccc(Sc2ccccn2)o1)c1cc2ccccc2cc1O | -0.15 | 0 | 88* | 98* | 0.1
CC1(C)CC2CC(C)(CN2C(=O)C23CCC(C)(C(=O)O2)C3(C)C)C1 (stereo not drawn) | -1.4 | 0.7 | 18 | 28 | 0.8
COc1ccc(/C=N\NC(=O)C2=NNC(=O)C2C)cc1 (stereo not drawn) | 3.6 | 1 | -10 | 4 | 1.1
CCOC(=O)N1CCC(NC(=O)CCc2c(C)nc3c(c(C)nn3C(C)(C)C)c2C)CC1 | -1.8 | 0.4 | 82* | 64* | 0.2
Cc1ccccc1Nc1nc(N)nc(CSc2nc3ccccc3c(=O)n2C)n1 | -3.1* | 0.3 | 82* | 68* | 0.2
Cc1nc(C)c(C(=O)NCc2ccccc2Cl)o1 | 1.2 | 1 | -5 | 1 | 1
COC(=O)c1sc(NC(=O)CSc2nc3cccnc3n2C2CCCCC2)nc1C | 0.11 | 0.3 | 84* | 73* | 0.2
SMILES | Pyk2 oligo antag | CYP2C19 activ | CYP2C9 inhib | CYP2C19 inh | CYP2C9 act
COC(=O)c1c(C(=O)OC)c(-c2cccc(C)c2)n2c1CS(=O)(=O)C2 | 0.33 | 1 | 3 | 1 | 1
Cc1cc(C(=O)N2CCN(Cc3ccc4c(c3)OCO4)CC2)cs1 | -0.02 | 0 | 59* | 96* | 0.4
O=S(=O)(NCc1cc(-c2ccccc2)no1)c1ccc(Cl)cc1 | 1.6 | 0.2 | 5 | 78* | 0.9
Cc1cccc(-n2c(C)cc(/C=N/O)c2C)c1 | 0.13 | nt | nt | nt | nt
CCOC(=O)CSc1nc(NCc2ccco2)c2ccccc2n1 | -0.26 | 0.6 | 38 | 36 | 0.6
CCCNc1nc(C)c(C(C)=O)cc1C#N | -0.34 | 0.8 | -3 | 20 | 1
Cn1nc([N+](=O)[O-])c2c(-c3nc4ccccc4s3)c(N)n(C3CCCCC3)c2c1=O | 0.38 | 1.1 | 29 | -8 | 0.7
COCC(C)NS(=O)(=O)c1ccc(NC(=O)C(Cc2ccccc2)NC(N)=O)cc1 (stereo not drawn) | 0.43 | 0.8 | 35 | 16 | 0.7
O=C(COC(=O)COc1ccccc1)Nc1ccccc1OC(F)F | -1.2 | 0.9 | -15 | 14 | 1.2
COC(=O)C1=C(C)NC(=O)CC1c1cc2c(cc1Br)OCO2 (stereo not drawn) | -0.46 | 0.2 | 71* | 82* | 0.3
Cc1nnc(NC(=O)c2c(-c3ccccc3)noc2C)s1 | -0.62 | 1 | -1 | -5 | 1
O=C(CCS(=O)(=O)c1cccs1)N1CCN(c2ccc(F)cc2)CC1 | 0.96 | 0.3 | 18 | 72* | 0.8
O=C(Cc1ccccn1)Nc1ccccc1 | 0.72 | 1 | -16 | 0 | 1.2
CCOC(=O)c1c(C)[nH]c(C(=O)COC(=O)c2cn(CC)c3nc(C)ccc3c2=O)c1C | nt | 0.7 | 22 | 31 | 0.8
Cn1c(=O)[nH]c(=O)c2c1ncn2CCCc1ccccc1 | 0.94 | nt | nt | nt | nt
COCCn1c(SCc2nc(N)nc(Nc3ccccc3C)n2)nc2ccccc2c1=O | -1.8 | 0.5 | 71* | 50 | 0.3
CN(c1cccc(NC(=O)CN2C(=O)c3ccccc3S2(=O)=O)c1)S(C)(=O)=O | -0.1 | 1.2 | 15 | -20 | 0.9
CC(=O)c1c(OC(=O)c2ccco2)c2ccccc2n1C | -0.66 | 0.4 | 23 | 62* | 0.8
COc1ccc2cc(CN(CC3CCCO3)S(=O)(=O)c3ccccc3)c(=O)[nH]c2c1 (stereo not drawn) | -0.39 | 1.2 | 86* | -17 | 0.1
CC(C)(C)c1ccc(S(=O)(=O)NCCc2ccncc2)cc1 | 0.46 | 0 | 92* | 100* | 0.1
CCNc1nc(N)nc(Oc2ccc(OCc3ccccc3)nn2)n1 | 1.3 | 0.2 | 7 | 76* | 0.9
COc1ccc(N(CC(=O)Nc2ccccc2C(=O)NCc2ccco2)S(C)(=O)=O)cc1 | -0.09 | 0.6 | 84* | 36 | 0.2
O=C(C(Cc1ccccc1)n1cccc1)N1CCCCC1 (stereo not drawn) | nt | 0.6 | -6 | 45 | 1.1
CCN1C(=O)c2ccccc2S(=O)(=O)c2ccc(C(=O)NCc3cccnc3)cc21 | nt | 0.4 | 98* | 58* | 0
CCOC(=O)C1CCCN(CC(=O)NC2CC2)C1 (stereo not drawn) | 2.2 | 1 | -4 | -1 | 1
CC(=O)c1cccc(NC(=O)CN(Cc2ccccc2)S(C)(=O)=O)c1 | 0.56 | 0.2 | 38 | 76* | 0.6
CCOc1cccc(NC(=O)Cc2cccs2)c1 | -0.03 | 0.1 | 58* | 86* | 0.4
CCc1cc2cccc(C)c2nc1SCC(=O)c1ccc(NC(C)=O)cc1 | -0.67 | 1 | 80* | 3 | 0.2
Cc1ccc(S(=O)(=O)N2CCN(C(=O)c3cc4c(C)nn(-c5ccccc5)c4s3)CC2)cc1 | -0.43 | 1 | 44 | 2 | 0.6
COc1ccccc1/C=N/NC(=O)C(NC(=O)c1ccccc1)=C(C)C | -0.34 | 0.8 | -8 | 19 | 1.1
